# Calls of active or inactive are those of the source. How the source made its calls: active means hit-call score of the fitted dose curve at least 0.9, where 1 is the maximum; inactive means score below 0.9.
# Read-out: TIMP metallopeptidase inhibitor 2 (TIMP2), TIMP2 (gene 7077)
# Assay: BSK_KF3CT_TIMP2: BioMAP Diversity Plus: KF3CT Assay for TIMP metallopeptidase inhibitor 2 (TIMP2) Biomarker Activity (AID 2283071)
# Settings: primary human keratinocytes with fibroblasts; actives raise or lower the signal
# Description: BSK_KF3CT is a cell-based, multiplexed-readout assay that uses keratinocytes and foreskin fibroblasts, a human skin primary cell co-culture, with measurements taken at 24 hours after chemical dosing in a 96-well plate.BSK_KF3CT_TIMP2 is an assay component measured in the BSK_KF3CT assay. It measures TIMP-2 antibody related to regulation of gene expression using ELISA technology.Data from the assay component BSK_KF3CT_TIMP2 was analyzed into 1 assay endpoint. This assay endpoint, BSK_KF3CT_TIMP2, was analyzed with bidirectional fitting relative to DMSO as the negative control and baseline of activity. Using a type of binding reporter, gain or loss-of-signal activity can be used to understand changes in the signaling as they relate to the gene TIMP2. Furthermore, this assay endpoint can be referred to as a primary readout, because this assay has produced multiple assay endpoints where this one serves a signaling function. To generalize the intended target to other relatable targets, this assay endpoint is annotated to the protease inhibitor intended target family, where the subfamily is metalloproteinase inhibitor.
# The levels of cell surface (or secreted, indicated by the prefix "s") biomarker endpoints were measured by ELISA. Overt cytotoxicity to cells in confluent adherent cultures (all systems other than the BT system) was assessed by measuring total protein levels using sulforhodamine B (SRB) staining in parallel cultures at the time of biomarker measurements, indicated as SRB endpoints. For proliferation assays for adherent cell types, individual cell types are cultured at sub-confluence and relative cell numbers quantified by SRB staining at time points optimized for each system (48 h: 3C and CASM3C systems; 72 h: BT and HDF3CGF systems; 96 h: SAg system). SRB was performed by staining cells with 0.1% SRB after fixation with 10% TCA and reading wells at 560 nm.Viability and proliferation of PBMC (T cells) was quantified by Alamar Blue reduction for the SAg and BT systems. For PBMC viability (referred to as PBMC Cytotoxicity within the assay endpoint names), cells were plated (75,000/well in a 96-well plate) and then chemical samples added for 1 h before addition of activators, SEB and TSST-1 (20 ng/mL final concentration each). Cells were incubated for 90 h. Then, Alamar Blue (20 uL/well) (Invitrogen, Cat DAL1100) was added for 6 h, and the plates were read with a fluorescence microplate reader at 546/580 nm (excitation/emission). For PBMC proliferation, cells were plated and activated as above but incubated for only 16 h prior to addition of Alamar Blue. Plates were read after 6 h.
SMILES,outcome,AC50
CS(=O)(=O)c1ccc([C@@H](C[C@H]2CCC(=O)C2)C(=O)Nc2cnccn2)cc1Cl,inactive,–
Oc1ccc(O)cc1,inactive,–
Cn1cnc2c1c(=O)[nH]c(=O)n2C,inactive,–
OCC(O)CO,inactive,–
C/C=C/c1ccc(OC)cc1,inactive,–
C#CC(O)C(CC)CCCC (stereo not given),inactive,–
CCCCC(CC)CO (stereo not given),inactive,–
Nc1nc(=S)c2[nH]cnc2[nH]1,inactive,–
CN(C)C(=O)NC1(c2ccccc2)CCN(CCC[C@]2(c3ccc(Cl)c(Cl)c3)CCCN(C(=O)c3ccccc3)C2)CC1,inactive,–
C=CCCCCCCCCCCCC,inactive,–
O=C(O)CN(CC(=O)O)CC(=O)O,inactive,–
CCCCCCC(C=O)=Cc1ccccc1,inactive,–
O=NO,inactive,–
O=C1CCCCC1,inactive,–
CCCCCCCCCCCCCCOS(=O)(=O)O,–,7.76 µM (active)
CCCC(=O)O,inactive,–
CC1(C)C(=O)NC(=O)N1CO,inactive,–
NCCOCCOCCN,inactive,–
CC(C)COC(=O)CCCCC(=O)OCC(C)C,inactive,–
Nc1nc(Cl)nc2c1ncn2[C@H]1C[C@H](O)[C@@H](CO)O1,inactive,–

SMILES,outcome,AC50
Cc1cn([C@H]2C=C[C@@H](CO)O2)c(=O)[nH]c1=O,inactive,–
CC(COCC(C)OC(=O)c1ccccc1)OC(=O)c1ccccc1 (stereo not given),inactive,–
Cc1c(C)c2c(c(C)c1O)CCC(C)(COc1ccc(CC3SC(=O)NC3=O)cc1)O2 (stereo not given),–,20 µM (active)
Cc1occc(=O)c1O,inactive,–
CCOCCOCCO,inactive,–
CCCCCCCC(=O)OC,inactive,–
Cc1cc(Cc2ccc(N)c(C)c2)ccc1N,inactive,–
O=C(NS(=O)(=O)/C=C/c1cccs1)c1ccc(F)cc1Br,inactive,–
CCc1cc(C2=C(C(=O)O)N(c3ccccc3C(F)(F)F)S(=O)(=O)c3ccccc32)cc2c1OCO2,inactive,–
CC(C)NCC(O)c1ccc(O)c(O)c1 (stereo not given),inactive,–
OCC(CO)n1cnc(-c2ccc(F)cc2)c1-c1ccnc(Oc2ccccc2)n1,inactive,–
CC(=O)O,inactive,–
Cc1ccc(C(C)(C)C)c(O)c1,inactive,–
CCCCC(CC)COC(=O)CCCCCCCC(=O)OCC(CC)CCCC (stereo not given),inactive,–
CCCCC(CC)COP(=O)(OCC(CC)CCCC)OCC(CC)CCCC (stereo not given),inactive,–
NC=O,inactive,–
CCCCCCC(CCCCCCCCCCC(=O)OCC(COC(C)=O)OC(C)=O)OC(C)=O (stereo not given),inactive,–
CC1=C(C)S(=O)(=O)CCS1(=O)=O,inactive,–
Oc1ccccc1O,inactive,–
CCCCCCCCCC[N+](C)(C)[O-],–,0.0209 µM (active)

# Reference: PubChem BioAssay (EPA / NIEHS)
